Test results from the supplement of paper PMC10849652.
Of roughly 8,800 targets only a part is listed; those with a hit were picked by preference. About 0.5% of all pairs of compound and target were hits. A number with no mark means an inactive call.

Key:
Test in all cases: log2 fold change, soluble protein after heating vs DMSO (PISA); higher = thermal stabilisation; K562 lysate, 10 uM; active = over 0.2 and 3.5 SD of the protein, either way, in both replicates (recomputed)
[1] = compound: NCC(=O)Nc1ccc(-n2nc(C(F)(F)F)cc2-c2ccc3c(ccc4ccccc43)c2)cc1
Method in brief: (§1)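 Pellets of K562 cells were dounce-homogenised in PBS pH 7.4 with 1 mM MgCl2, and the crude extract was held at 1 mg/mL protein for a 30 min treatment with 10 μM compound. Aliquots were heated for 3 min over 48°C-58°C and pooled before NP-40 was added to 0.5% at 4°C. The supernatant from 21,000xg for 90 min was quantified by TMTpro 16plex LC-MS/MS with channel sums equalised. Values are reported from duplicates as log-two fold change in thermal stability relative to solvent controls.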

vorinostat = compound: O=C(CCCCCCC(=O)Nc1ccccc1)NO [vorinostat]
Method in brief: as §1

silmitasertib = compound: O=C(O)c1ccc2c(c1)nc(Nc1cccc(Cl)c1)c1ccncc12 [silmitasertib]
Method in brief: as §1

[2] = compound: O=C1NC(=O)C(c2cnc3ccccn23)=C1c1cn2c3c(cc(F)cc13)CN(C(=O)N1CCCCC1)CC2
Method in brief: as §1

entospletinib = compound: c1cn2cc(-c3ccc4cn[nH]c4c3)nc(Nc3ccc(N4CCOCC4)cc3)c2n1 [entospletinib]
Method in brief: as §1

FIGNL1 (UniProt Q6PIW4)
log2 fold change [1]: -0.016 | log2 fold change (vorinostat): -0.484 (active) | log2 fold change (silmitasertib): 0.045 | log2 fold change [2]: 0 | log2 fold change (entospletinib): 0.05

ECI2 (UniProt O75521)
log2 fold change [1]: 0.08 | log2 fold change (vorinostat): 0.146 | log2 fold change (silmitasertib): 0.022 | log2 fold change [2]: 0.284 (active) | log2 fold change (entospletinib): -0.033

FIG4 (UniProt Q92562)
log2 fold change [1]: -0.037 | log2 fold change (vorinostat): -0.517 (active) | log2 fold change (silmitasertib): 0.017 | log2 fold change [2]: 0.056 | log2 fold change (entospletinib): 0.052

ERI1 (UniProt Q8IV48)
log2 fold change [1]: -0.001 | log2 fold change (vorinostat): -0.221 (active) | log2 fold change (silmitasertib): -0.035 | log2 fold change [2]: -0.017 | log2 fold change (entospletinib): 0.041

ENY2 (UniProt Q9NPA8)
UniProt Q9NPA8, sequence (Q9NPA8 whole entry, looked up): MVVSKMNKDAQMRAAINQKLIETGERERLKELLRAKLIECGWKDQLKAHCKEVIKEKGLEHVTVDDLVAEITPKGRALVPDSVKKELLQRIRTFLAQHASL
log2 fold change [1]: -0.066 | log2 fold change (vorinostat): 0.118 | log2 fold change (silmitasertib): -0.032 | log2 fold change [2]: 0.016 | log2 fold change (entospletinib): -0.018

DTYMK (UniProt P23919)
UniProt P23919, sequence (P23919 whole entry, looked up): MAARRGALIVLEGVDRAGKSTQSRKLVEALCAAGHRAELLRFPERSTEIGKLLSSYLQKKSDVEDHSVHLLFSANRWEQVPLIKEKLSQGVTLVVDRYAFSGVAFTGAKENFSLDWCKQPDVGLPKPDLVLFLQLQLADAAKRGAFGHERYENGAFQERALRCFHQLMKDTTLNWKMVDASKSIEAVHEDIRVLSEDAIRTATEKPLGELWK
log2 fold change [1]: -0.022 | log2 fold change (vorinostat): -0.294 (active) | log2 fold change (silmitasertib): 0.071 | log2 fold change [2]: -0.023 | log2 fold change (entospletinib): 0.061

ERLIN1 (UniProt O75477)
log2 fold change [1]: -0.07 | log2 fold change (vorinostat): 0.063 | log2 fold change (silmitasertib): 0.064 | log2 fold change [2]: 0.03 | log2 fold change (entospletinib): 0.023

ERBIN isoform 8 (UniProt Q96RT1)
log2 fold change [1]: -0.016 | log2 fold change (vorinostat): -0.008 | log2 fold change (silmitasertib): -0.001 | log2 fold change [2]: -0.017 | log2 fold change (entospletinib): -0.002

EXOC5 (UniProt O00471)
UniProt O00471, sequence (O00471 whole entry, looked up): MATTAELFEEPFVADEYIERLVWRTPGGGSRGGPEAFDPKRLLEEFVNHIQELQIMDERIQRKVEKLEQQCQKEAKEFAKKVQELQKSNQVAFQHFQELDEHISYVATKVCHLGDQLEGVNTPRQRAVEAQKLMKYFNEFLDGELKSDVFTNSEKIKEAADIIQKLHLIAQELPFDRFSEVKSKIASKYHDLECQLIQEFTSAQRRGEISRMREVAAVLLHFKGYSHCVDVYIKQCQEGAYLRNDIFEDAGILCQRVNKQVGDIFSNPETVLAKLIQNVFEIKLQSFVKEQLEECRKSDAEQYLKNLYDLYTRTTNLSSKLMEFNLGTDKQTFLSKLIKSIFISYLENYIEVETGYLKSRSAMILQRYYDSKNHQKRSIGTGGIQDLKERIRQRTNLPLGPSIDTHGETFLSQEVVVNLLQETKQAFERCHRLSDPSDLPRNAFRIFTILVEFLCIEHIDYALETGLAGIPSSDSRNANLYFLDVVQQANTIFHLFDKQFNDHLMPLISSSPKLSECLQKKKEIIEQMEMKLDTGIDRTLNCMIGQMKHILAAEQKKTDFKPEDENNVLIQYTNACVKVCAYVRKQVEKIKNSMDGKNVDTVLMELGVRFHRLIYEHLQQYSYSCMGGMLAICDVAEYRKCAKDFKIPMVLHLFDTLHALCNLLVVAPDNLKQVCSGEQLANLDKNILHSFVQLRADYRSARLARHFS
log2 fold change [1]: 0.036 | log2 fold change (vorinostat): -0.293 (active) | log2 fold change (silmitasertib): 0.036 | log2 fold change [2]: 0.002 | log2 fold change (entospletinib): 0.025

GDPD1 (UniProt Q8N9F7)
log2 fold change [1]: -0.137 | log2 fold change (vorinostat): 0.056 | log2 fold change (silmitasertib): 0.033 | log2 fold change [2]: 0.177 | log2 fold change (entospletinib): -0.092

GALNT2 (UniProt Q10471)
UniProt Q10471, sequence (Q10471 whole entry, looked up): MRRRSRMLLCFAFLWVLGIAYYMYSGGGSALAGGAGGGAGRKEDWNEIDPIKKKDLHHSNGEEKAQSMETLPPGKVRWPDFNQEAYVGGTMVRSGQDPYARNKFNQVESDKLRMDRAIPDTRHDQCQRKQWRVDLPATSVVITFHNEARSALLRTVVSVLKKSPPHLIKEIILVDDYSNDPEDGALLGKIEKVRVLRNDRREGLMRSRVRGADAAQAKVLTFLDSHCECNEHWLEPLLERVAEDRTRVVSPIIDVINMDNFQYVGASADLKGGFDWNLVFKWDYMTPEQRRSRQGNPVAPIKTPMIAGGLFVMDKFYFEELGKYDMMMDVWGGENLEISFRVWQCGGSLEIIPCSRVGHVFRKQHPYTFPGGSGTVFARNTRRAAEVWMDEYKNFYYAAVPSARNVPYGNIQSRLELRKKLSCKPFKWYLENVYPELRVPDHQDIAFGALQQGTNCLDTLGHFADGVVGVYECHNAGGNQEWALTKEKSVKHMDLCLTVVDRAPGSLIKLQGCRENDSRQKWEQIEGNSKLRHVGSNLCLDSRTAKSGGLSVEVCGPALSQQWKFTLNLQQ
log2 fold change [1]: -0.018 | log2 fold change (vorinostat): 0.069 | log2 fold change (silmitasertib): 0.008 | log2 fold change [2]: -0.09 | log2 fold change (entospletinib): -0.034

FXR1 (UniProt P51114)
UniProt P51114, sequence (P51114 whole entry, looked up): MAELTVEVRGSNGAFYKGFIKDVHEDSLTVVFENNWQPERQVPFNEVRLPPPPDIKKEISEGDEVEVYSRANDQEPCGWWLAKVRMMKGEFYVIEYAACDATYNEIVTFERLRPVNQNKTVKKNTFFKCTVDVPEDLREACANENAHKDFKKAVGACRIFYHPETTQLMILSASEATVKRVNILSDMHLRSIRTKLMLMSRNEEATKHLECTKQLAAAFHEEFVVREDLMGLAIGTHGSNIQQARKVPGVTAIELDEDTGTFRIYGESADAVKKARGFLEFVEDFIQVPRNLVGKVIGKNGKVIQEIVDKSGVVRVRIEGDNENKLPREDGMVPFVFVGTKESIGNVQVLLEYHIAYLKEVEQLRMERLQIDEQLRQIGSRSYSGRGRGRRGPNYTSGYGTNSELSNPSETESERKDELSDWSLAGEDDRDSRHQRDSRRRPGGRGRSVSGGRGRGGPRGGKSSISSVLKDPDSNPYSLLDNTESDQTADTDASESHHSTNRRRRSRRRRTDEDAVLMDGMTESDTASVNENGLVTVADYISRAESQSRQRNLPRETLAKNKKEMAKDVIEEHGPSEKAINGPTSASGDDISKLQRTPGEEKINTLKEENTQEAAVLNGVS
log2 fold change [1]: -0.006 | log2 fold change (vorinostat): -0.257 (active) | log2 fold change (silmitasertib): 0.045 | log2 fold change [2]: -0.041 | log2 fold change (entospletinib): 0.023

FNBP1L (UniProt Q5T0N5)
log2 fold change [1]: 0.001 | log2 fold change (vorinostat): -0.373 (active) | log2 fold change (silmitasertib): 0.102 | log2 fold change [2]: -0.041 | log2 fold change (entospletinib): 0.017

ECH1 (UniProt Q13011)
log2 fold change [1]: 0.041 | log2 fold change (vorinostat): 0.081 | log2 fold change (silmitasertib): -0.026 | log2 fold change [2]: -0.052 | log2 fold change (entospletinib): 0.022

FDX2 (UniProt Q6P4F2)
log2 fold change [1]: -0.03 | log2 fold change (vorinostat): 0.195 | log2 fold change (silmitasertib): -0.069 | log2 fold change [2]: -0.066 | log2 fold change (entospletinib): 0.042

FAM114A2 (UniProt Q9NRY5)
log2 fold change [1]: -0.056 | log2 fold change (vorinostat): 0.262 | log2 fold change (silmitasertib): -0.015 | log2 fold change [2]: -0.034 | log2 fold change (entospletinib): 0

EFCAB14 (UniProt O75071)
log2 fold change [1]: 0.039 | log2 fold change (vorinostat): 0.327 (active) | log2 fold change (silmitasertib): -0.054 | log2 fold change [2]: 0.029 | log2 fold change (entospletinib): 0.013

FAM111A (UniProt Q96PZ2)
log2 fold change [1]: 0.036 | log2 fold change (vorinostat): -0.364 | log2 fold change (silmitasertib): 0.1 | log2 fold change [2]: 0.048 | log2 fold change (entospletinib): 0.044

FADS3 (UniProt Q9Y5Q0)
log2 fold change [1]: 0.21 | log2 fold change (vorinostat): 0.247 | log2 fold change (silmitasertib): -0.126 | log2 fold change [2]: 0.004 | log2 fold change (entospletinib): -0.185

EEFSEC (UniProt P57772)
UniProt P57772, sequence (P57772 whole entry, looked up): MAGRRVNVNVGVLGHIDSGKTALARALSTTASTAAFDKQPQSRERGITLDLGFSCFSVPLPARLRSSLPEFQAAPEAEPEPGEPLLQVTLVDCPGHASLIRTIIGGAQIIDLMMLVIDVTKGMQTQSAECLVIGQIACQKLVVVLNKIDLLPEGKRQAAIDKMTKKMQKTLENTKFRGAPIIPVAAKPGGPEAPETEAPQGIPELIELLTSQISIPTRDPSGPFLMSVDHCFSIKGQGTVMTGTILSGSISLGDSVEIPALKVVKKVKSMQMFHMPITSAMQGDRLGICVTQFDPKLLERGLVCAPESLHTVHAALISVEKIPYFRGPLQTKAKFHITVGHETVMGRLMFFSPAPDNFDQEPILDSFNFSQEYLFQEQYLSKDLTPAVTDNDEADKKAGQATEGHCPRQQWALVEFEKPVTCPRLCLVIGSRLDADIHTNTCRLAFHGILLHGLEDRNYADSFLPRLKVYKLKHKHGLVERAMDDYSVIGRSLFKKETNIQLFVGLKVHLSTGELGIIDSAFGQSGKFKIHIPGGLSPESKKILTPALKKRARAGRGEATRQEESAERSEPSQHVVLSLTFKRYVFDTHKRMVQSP
log2 fold change [1]: -0.022 | log2 fold change (vorinostat): -0.325 (active) | log2 fold change (silmitasertib): 0.052 | log2 fold change [2]: -0.012 | log2 fold change (entospletinib): -0.009

GEMIN5 (UniProt Q8TEQ6)
log2 fold change [1]: 0 | log2 fold change (vorinostat): -0.479 (active) | log2 fold change (silmitasertib): 0.004 | log2 fold change [2]: -0.001 | log2 fold change (entospletinib): 0.004

EXOC3 (UniProt O60645)
log2 fold change [1]: 0.018 | log2 fold change (vorinostat): -0.221 (active) | log2 fold change (silmitasertib): 0.03 | log2 fold change [2]: 0.002 | log2 fold change (entospletinib): -0.026

EPS8L2 (UniProt Q9H6S3)
log2 fold change (vorinostat): 0.017 | log2 fold change (silmitasertib): -0.019 | log2 fold change [2]: 0.026 | log2 fold change (entospletinib): 0.33 (active)

FAT1 (UniProt Q14517)
log2 fold change (vorinostat): -0.229 | log2 fold change (silmitasertib): 0.077 | log2 fold change [2]: -0.196 | log2 fold change (entospletinib): -0.034

EPB41 isoform 4 (UniProt P11171)
log2 fold change (vorinostat): 0.071 | log2 fold change (silmitasertib): 0.101 | log2 fold change [2]: -0.085

EXOC6 (UniProt Q8TAG9)
log2 fold change [1]: -0.074 | log2 fold change (vorinostat): -0.301 (active) | log2 fold change (silmitasertib): 0.057 | log2 fold change [2]: -0.006 | log2 fold change (entospletinib): 0.021

EXO5 (UniProt Q9H790)
log2 fold change (vorinostat): 0.043 | log2 fold change (silmitasertib): -0.06 | log2 fold change [2]: 0.054

GATAD2A isoform 3 (UniProt Q86YP4)
log2 fold change [1]: 0.023 | log2 fold change (vorinostat): -0.213 (active) | log2 fold change (silmitasertib): -0.028 | log2 fold change [2]: 0.019 | log2 fold change (entospletinib): -0.001

GIPC3 (UniProt Q8TF64)
UniProt Q8TF64, sequence (Q8TF64 whole entry, looked up): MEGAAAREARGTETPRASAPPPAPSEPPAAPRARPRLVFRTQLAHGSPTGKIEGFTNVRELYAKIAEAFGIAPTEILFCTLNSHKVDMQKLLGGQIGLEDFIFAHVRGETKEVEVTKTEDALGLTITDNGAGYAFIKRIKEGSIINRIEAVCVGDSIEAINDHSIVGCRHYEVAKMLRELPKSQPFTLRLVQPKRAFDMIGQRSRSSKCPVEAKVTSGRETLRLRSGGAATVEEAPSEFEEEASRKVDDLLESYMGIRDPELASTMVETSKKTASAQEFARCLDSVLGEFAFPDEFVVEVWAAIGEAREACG
log2 fold change (vorinostat): -0.336 | log2 fold change (silmitasertib): 0.044 | log2 fold change [2]: -0.007 | log2 fold change (entospletinib): -0.017

FLT4 (UniProt P35916)
log2 fold change [1]: -0.097 | log2 fold change (vorinostat): -0.435 (active) | log2 fold change (silmitasertib): 0.178 | log2 fold change (entospletinib): 0.054

DVL2 (UniProt O14641)
log2 fold change [1]: -0.056 | log2 fold change (vorinostat): 0.33 (active) | log2 fold change (silmitasertib): 0.049 | log2 fold change [2]: 0.078 | log2 fold change (entospletinib): -0.015

GDE1 (UniProt Q9NZC3)
UniProt Q9NZC3, sequence (Q9NZC3 whole entry, looked up): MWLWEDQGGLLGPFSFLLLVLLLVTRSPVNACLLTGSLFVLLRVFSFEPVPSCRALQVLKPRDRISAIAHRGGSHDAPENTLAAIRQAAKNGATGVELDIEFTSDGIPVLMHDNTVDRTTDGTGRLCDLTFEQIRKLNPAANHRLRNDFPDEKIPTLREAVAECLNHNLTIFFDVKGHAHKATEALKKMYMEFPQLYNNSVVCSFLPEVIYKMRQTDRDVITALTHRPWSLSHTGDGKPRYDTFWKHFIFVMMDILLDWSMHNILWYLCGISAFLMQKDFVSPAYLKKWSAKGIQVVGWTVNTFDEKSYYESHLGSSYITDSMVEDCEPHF
log2 fold change (vorinostat): -0.007 | log2 fold change (silmitasertib): 0.006 | log2 fold change [2]: 0.04 | log2 fold change (entospletinib): -0.162

DST isoform 3 (UniProt Q03001)
log2 fold change (vorinostat): -0.041 | log2 fold change (silmitasertib): 0.087 | log2 fold change (entospletinib): -0.004

EID1 (UniProt Q9Y6B2)
log2 fold change (vorinostat): -0.192 | log2 fold change (silmitasertib): 0.191 | log2 fold change (entospletinib): -0.143

GBA2 (UniProt Q9HCG7)
log2 fold change (vorinostat): -0.089 | log2 fold change (silmitasertib): -0.004 | log2 fold change [2]: -0.091 | log2 fold change (entospletinib): -0.102

DYRK1A isoform 2 (UniProt Q13627)
log2 fold change (vorinostat): -0.222 | log2 fold change (silmitasertib): -0.035 | log2 fold change [2]: 0.002

FAM83A (UniProt Q86UY5)
log2 fold change [1]: -0.049 | log2 fold change (vorinostat): -0.417 (active) | log2 fold change (silmitasertib): -0.034 | log2 fold change [2]: -0.052 | log2 fold change (entospletinib): -0.002

FYCO1 isoform 4 (UniProt Q9BQS8)
log2 fold change [1]: -0.002 | log2 fold change (vorinostat): -0.002 | log2 fold change (silmitasertib): 0.047 | log2 fold change [2]: 0.033 | log2 fold change (entospletinib): -0.002

ESRRB isoform 1 (UniProt O95718)
log2 fold change (silmitasertib): 0.087

GC isoform 3 (UniProt P02774)
log2 fold change [1]: -0.058 | log2 fold change [2]: 0.076 | log2 fold change (entospletinib): -0.053

ESRRA (UniProt P11474)
UniProt P11474, sequence (P11474 whole entry, looked up): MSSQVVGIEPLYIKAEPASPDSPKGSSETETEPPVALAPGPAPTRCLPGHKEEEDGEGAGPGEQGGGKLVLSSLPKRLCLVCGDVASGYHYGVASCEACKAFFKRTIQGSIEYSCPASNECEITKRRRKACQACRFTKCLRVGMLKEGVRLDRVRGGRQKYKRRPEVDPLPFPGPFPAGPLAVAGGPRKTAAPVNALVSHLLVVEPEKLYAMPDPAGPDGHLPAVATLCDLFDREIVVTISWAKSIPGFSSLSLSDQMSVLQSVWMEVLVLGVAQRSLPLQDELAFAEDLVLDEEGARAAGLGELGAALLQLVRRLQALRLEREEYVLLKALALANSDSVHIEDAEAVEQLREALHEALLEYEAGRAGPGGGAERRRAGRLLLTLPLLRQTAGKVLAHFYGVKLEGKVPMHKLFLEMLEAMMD
log2 fold change [1]: -0.094 | log2 fold change (silmitasertib): 0.063 | log2 fold change [2]: 0.026 | log2 fold change (entospletinib): -0.034

EIF2AK3 (UniProt Q9NZJ5)
log2 fold change (vorinostat): -0.142 | log2 fold change (silmitasertib): 0.241

EHHADH (UniProt Q08426)
log2 fold change (vorinostat): 0.706 (active) | log2 fold change (silmitasertib): -0.035 | log2 fold change [2]: -0.048 | log2 fold change (entospletinib): -0.013

GART (UniProt C9JZG2)
log2 fold change [2]: -0.069 | log2 fold change (entospletinib): 0.037

FANCD2 isoform 1 (UniProt Q9BXW9)
log2 fold change [1]: 0.078 | log2 fold change (vorinostat): -0.25 (active) | log2 fold change (silmitasertib): -0.012 | log2 fold change [2]: 0.008 | log2 fold change (entospletinib): -0.005

FOXJ2 (UniProt Q9P0K8)
log2 fold change (vorinostat): -0.208 | log2 fold change (silmitasertib): -0.058 | log2 fold change (entospletinib): 0.033

FXR2 (UniProt P51116)
UniProt P51116, sequence (P51116 whole entry, looked up): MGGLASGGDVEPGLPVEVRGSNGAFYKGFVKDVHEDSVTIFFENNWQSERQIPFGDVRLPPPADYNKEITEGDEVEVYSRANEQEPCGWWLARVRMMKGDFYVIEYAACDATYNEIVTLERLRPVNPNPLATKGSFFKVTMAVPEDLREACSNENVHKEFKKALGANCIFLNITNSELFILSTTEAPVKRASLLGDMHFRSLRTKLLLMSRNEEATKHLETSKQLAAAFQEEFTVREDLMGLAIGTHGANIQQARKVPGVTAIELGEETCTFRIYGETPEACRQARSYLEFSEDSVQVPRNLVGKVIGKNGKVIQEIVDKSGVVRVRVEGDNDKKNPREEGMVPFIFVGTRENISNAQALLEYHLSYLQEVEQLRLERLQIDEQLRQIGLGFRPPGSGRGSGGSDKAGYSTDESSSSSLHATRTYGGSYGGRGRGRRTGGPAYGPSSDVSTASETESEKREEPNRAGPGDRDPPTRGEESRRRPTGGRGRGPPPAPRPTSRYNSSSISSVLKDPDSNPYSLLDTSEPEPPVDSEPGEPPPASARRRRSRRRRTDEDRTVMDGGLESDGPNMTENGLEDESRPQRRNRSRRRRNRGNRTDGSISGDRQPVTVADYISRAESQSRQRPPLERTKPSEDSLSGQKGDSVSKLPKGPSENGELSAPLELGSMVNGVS
log2 fold change [1]: 0.033 | log2 fold change (vorinostat): -0.25 (active) | log2 fold change (silmitasertib): -0.039 | log2 fold change [2]: -0.022 | log2 fold change (entospletinib): -0.064

FKBP8 isoform 2 (UniProt Q14318)
log2 fold change [1]: 0.024 | log2 fold change (vorinostat): -0.219 (active) | log2 fold change (silmitasertib): 0.001 | log2 fold change [2]: -0.028 | log2 fold change (entospletinib): 0.018

GCA (UniProt P28676)
log2 fold change (vorinostat): 1.36 (active) | log2 fold change (silmitasertib): -0.104

FMNL2 isoform 3 (UniProt Q96PY5)
log2 fold change (vorinostat): -0.587 (active) | log2 fold change (silmitasertib): -0.027 | log2 fold change [2]: 0.045

EPB41, A0A2R8Y783
log2 fold change [1]: -0.071 | log2 fold change (entospletinib): 0.393

FOXL2 (UniProt P58012)
UniProt P58012, sequence (P58012 whole entry, looked up): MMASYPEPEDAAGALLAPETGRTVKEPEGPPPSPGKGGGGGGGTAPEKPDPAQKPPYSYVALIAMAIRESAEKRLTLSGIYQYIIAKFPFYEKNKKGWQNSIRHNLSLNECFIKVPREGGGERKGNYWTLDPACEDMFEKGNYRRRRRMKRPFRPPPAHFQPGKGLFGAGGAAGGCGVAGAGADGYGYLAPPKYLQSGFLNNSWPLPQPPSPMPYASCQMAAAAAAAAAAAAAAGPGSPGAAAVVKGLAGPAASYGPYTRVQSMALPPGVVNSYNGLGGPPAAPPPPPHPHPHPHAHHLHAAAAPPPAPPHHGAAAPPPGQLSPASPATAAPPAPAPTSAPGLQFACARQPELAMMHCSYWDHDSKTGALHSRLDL
log2 fold change (vorinostat): -0.501 | log2 fold change (silmitasertib): -0.027 | log2 fold change (entospletinib): -0.352

FNDC3A (UniProt Q9Y2H6)
log2 fold change (vorinostat): -0.018 | log2 fold change (silmitasertib): -0.119 | log2 fold change [2]: -0.146

ESYT2 (UniProt H7BXI1)
log2 fold change [1]: -0.041 | log2 fold change (vorinostat): 0.243 (active) | log2 fold change (silmitasertib): -0.002 | log2 fold change [2]: -0.002 | log2 fold change (entospletinib): 0.019

ERG28 (UniProt Q9UKR5)
log2 fold change (entospletinib): 0.009

FTSJ1 isoform 2 (UniProt Q9UET6)
log2 fold change [1]: -0.109 | log2 fold change (entospletinib): 0.047

ERAL1 (UniProt O75616)
log2 fold change [1]: -0.013 | log2 fold change (vorinostat): -0.103 | log2 fold change (silmitasertib): 0.044 | log2 fold change [2]: -0.044 | log2 fold change (entospletinib): -0.083

EWSR1 (UniProt H7BY36)
log2 fold change [1]: 0.136 | log2 fold change [2]: -0.047 | log2 fold change (entospletinib): 0.016
